Active and inactive are the calls of the source.
How the values were obtained:
[1] = small molecules captured by biotinylated probe aFSTL3 – biochemical, small-molecule microarray, fluorescence 635/667, stem cell growth factor project, primary screen (AID 1064); conditions: higher = more signal;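 note: measures binding of the biotinylated anti-FSTL3 antibody to printed compounds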
[2] = binders from COS7 lysate, DM2A8 probe, primary screen, torsin A project, cell lysate, small-molecule microarray, fluorescence 635/667 (AID 1065); conditions: higher = more signal, COS7 lysate expressing mutant human TOR1A
[3] = small molecules captured by biotinylated probe aFGF2 – biochemical, small-molecule microarray, fluorescence 635/667, stem cell growth factor project, primary screen (AID 1067); conditions: higher = more signal;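 note: measures binding of biotinylated aFGF2 protein to printed compounds on slides; z-score merges feature fluorescence and signal-to-noise across triplicate slides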
[4] = small molecules captured by biotinylated probe aFGF10 – biochemical, small-molecule microarray, fluorescence 635/667, stem cell growth factor project, primary screen (AID 1071); conditions: higher = more signal;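 note: score merges 667 nm spot intensity and signal to noise from triplicate slides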
[5] = target: Neurogenic locus notch homolog protein 2 (Homo sapiens) (UniProt Q04721); assay: small molecules binding Notch2 protein – biochemical, small-molecule microarray, 635 nm fluorescence, stem cell growth factors, primary screen (AID 1073); conditions: higher = more signal
Chain of Neurogenic locus notch homolog protein 2 (Homo sapiens) (Q04721 whole entry, looked up, canonical isoform): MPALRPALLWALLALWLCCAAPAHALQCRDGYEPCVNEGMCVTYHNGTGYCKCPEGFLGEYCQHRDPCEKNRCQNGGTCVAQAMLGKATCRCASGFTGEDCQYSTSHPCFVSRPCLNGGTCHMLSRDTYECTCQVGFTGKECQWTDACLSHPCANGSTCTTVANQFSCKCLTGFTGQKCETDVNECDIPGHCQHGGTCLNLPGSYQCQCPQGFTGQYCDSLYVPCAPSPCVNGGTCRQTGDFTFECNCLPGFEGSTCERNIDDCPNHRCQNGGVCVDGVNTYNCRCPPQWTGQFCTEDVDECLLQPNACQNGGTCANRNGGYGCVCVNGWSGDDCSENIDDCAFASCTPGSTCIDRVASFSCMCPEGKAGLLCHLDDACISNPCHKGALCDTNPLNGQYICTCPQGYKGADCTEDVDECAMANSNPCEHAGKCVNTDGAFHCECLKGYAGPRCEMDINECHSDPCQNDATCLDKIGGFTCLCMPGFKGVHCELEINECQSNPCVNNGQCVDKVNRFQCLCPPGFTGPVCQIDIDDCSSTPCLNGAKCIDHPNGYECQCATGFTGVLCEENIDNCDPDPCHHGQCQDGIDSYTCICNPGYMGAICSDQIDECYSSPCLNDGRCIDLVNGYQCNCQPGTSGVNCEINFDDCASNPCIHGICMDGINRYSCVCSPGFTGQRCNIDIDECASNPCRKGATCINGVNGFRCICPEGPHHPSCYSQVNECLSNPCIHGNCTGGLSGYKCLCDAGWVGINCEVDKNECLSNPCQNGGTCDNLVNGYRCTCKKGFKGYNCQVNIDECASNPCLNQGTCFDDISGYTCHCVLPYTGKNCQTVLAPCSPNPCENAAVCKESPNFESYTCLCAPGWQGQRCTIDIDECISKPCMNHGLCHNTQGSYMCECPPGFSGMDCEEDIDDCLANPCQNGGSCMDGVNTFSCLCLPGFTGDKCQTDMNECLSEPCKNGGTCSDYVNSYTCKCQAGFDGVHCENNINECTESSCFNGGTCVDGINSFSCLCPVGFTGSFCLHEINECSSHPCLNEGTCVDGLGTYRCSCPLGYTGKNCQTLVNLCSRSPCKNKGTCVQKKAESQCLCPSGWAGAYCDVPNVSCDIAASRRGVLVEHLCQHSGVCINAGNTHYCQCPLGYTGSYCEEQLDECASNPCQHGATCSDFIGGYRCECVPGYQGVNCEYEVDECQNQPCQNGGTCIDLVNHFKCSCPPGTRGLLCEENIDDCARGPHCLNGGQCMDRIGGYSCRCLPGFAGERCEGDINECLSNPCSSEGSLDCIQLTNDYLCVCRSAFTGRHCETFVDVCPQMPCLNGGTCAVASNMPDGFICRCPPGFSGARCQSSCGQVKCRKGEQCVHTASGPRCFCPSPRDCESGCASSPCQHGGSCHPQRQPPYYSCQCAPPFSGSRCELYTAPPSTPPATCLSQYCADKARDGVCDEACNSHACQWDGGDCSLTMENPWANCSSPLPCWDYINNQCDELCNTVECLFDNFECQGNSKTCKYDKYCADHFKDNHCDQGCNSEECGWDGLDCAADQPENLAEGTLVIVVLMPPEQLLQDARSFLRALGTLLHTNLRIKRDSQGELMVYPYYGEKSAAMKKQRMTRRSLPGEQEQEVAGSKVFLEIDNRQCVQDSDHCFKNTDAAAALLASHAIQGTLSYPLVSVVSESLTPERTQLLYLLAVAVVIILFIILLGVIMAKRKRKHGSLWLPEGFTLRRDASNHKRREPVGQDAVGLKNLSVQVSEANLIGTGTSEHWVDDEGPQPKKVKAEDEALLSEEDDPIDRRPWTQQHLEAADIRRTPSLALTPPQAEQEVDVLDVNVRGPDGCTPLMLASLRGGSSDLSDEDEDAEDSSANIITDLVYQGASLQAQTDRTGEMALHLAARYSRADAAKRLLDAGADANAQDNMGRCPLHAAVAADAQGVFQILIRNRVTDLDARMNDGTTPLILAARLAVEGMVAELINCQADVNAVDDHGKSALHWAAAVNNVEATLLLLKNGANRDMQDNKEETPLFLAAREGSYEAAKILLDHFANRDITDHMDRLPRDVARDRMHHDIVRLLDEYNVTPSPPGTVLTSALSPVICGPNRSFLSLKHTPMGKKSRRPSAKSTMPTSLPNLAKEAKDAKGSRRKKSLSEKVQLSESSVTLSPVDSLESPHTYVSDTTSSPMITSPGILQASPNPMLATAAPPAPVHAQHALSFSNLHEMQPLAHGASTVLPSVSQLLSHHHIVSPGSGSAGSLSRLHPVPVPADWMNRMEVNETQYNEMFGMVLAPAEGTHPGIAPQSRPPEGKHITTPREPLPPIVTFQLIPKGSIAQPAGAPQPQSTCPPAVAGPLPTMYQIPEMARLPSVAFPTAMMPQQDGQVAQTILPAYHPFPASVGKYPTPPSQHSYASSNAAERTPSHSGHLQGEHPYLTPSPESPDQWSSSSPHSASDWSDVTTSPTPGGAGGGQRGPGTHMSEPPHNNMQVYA

[6] = target: Pro-neuregulin-1, membrane-bound isoform (Homo sapiens) (UniProt Q02297); assay: small molecules binding neuregulin-1 protein – biochemical, small-molecule microarray, fluorescence 635/667, psychiatric disease protein project, primary screen (AID 1075); conditions: NRG1 binding, 635 nm fluorescence, higher = more signal;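 note: score combines 667 nm spot fluorescence with signal to noise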
Chain of Pro-neuregulin-1, membrane-bound isoform (Homo sapiens) (Q02297 whole entry, looked up, the tested form may be a part, canonical isoform): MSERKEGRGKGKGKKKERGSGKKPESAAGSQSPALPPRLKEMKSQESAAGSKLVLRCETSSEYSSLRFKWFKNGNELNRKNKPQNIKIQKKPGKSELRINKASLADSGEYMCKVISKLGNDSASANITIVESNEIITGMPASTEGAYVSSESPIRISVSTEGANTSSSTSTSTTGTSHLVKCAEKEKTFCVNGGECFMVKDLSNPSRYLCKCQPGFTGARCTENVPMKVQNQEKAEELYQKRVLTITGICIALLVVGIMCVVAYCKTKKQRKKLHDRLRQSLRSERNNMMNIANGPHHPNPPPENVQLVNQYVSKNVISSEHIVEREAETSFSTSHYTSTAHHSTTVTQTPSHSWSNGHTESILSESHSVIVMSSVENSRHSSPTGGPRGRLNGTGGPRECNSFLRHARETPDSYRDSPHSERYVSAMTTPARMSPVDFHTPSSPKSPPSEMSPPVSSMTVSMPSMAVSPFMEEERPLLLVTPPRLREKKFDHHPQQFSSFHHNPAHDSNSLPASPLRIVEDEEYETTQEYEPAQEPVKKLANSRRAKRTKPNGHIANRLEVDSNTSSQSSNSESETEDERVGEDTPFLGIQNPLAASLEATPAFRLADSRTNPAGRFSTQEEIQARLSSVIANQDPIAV

[7] = test system: Neuregulin-1 EGF-like domain; assay: small molecules binding NRG1 EGF domain – biochemical, small-molecule microarray, 635 nm fluorescence, primary screen (AID 1081); conditions: higher = more signal;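 note: binding of the protein to compounds printed on small-molecule microarray slides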
[8] = FRG1 expression reporter modulators in myotubes – cell-based, C2C12 myotubes, firefly/Renilla luciferase, luminescence, FRG1 inhibition for FSHD, primary screen (AID 1084); conditions: FRG1 promoter luciferase, higher = more signal, called active from +8 up or from −8 down
[9] = small molecules captured by biotinylated probe aFST – biochemical, small-molecule microarray, fluorescence 635/667, stem cell growth factor project, primary screen (AID 1086); conditions: higher = more signal;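 note: score merges 667 nm fluorescence with signal-to-noise of each printed compound spot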
[10] = binders of probe aHhip on microarray, primary screen, stem cell growth factor project, biochemical, small-molecule microarray, fluorescence 635/667 (AID 1087); conditions: higher = more signal;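 note: score merges spot fluorescence at 667nm with spot signal to noise ratio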
[11] = test system: PRMT1 (protein arginine N-methyltransferase 1); assay: small molecules binding arginine methyltransferase PRMT1 – biochemical, small-molecule microarray, 635 nm fluorescence, primary screen (AID 1088); conditions: higher = more signal;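 note: binding of Prmt1 protein to compounds spotted on small-molecule microarray slides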
[12] = growth effects on S. cerevisiae YJM789 – YJM789 clinical isolate, OD600, 24 h, basal, primary screen (AID 1089); conditions: higher = more signal, called active from +8 up or from −8 down;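 note: growth of clinical yeast isolate S. cerevisiae YJM 789 seeded 1000 cells per well; test concentration not given here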
[13] = S. pombe growth modifiers, basal conditions – strain 972, OD600, 24 h, no modulator, primary screen (AID 1090);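 note: basal condition with compound alone and no growth modifier present; test concentration not given here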; conditions: S. pombe 972 growth, higher = more signal, called active from +8 up or from −8 down
[14] = budding yeast growth modifiers under rapamycin – strain BY4716, OD600, 96 h, primary screen (AID 1091); note: test concentration not given here; conditions: S. cerevisiae BY4716 + rapamycin, higher = more signal, called active from +8 up or from −8 down
[15] = target: Torsin-1A-interacting protein 2 (Homo sapiens) (UniProt Q8NFQ8); assay: small molecules binding lysate-expressed LULL1 – cell lysate, human LULL1 lysate, 635/667 nm fluorescence, primary screen (AID 1092); conditions: small-molecule microarray, hLULL1 lysate binding, 635 nm fluorescence; higher = more signal;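 note: probe is lysate of COS7 cells overexpressing human LULL1; score merges per-feature 667 nm fluorescence with signal-to-noise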
Chain of Torsin-1A-interacting protein 2 (Homo sapiens) (Q8NFQ8 whole entry, looked up): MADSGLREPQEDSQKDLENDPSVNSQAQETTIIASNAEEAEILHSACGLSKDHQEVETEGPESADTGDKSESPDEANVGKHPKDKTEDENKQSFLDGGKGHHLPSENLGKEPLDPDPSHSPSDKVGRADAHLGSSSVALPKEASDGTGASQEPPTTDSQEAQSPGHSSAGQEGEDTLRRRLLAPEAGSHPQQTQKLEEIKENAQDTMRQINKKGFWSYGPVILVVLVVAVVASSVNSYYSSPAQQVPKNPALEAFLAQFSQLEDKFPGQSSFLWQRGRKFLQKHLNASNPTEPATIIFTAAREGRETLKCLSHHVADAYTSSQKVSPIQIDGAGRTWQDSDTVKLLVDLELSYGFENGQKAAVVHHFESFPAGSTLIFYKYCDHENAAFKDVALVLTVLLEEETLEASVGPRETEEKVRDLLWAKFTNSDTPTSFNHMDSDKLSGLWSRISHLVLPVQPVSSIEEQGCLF

[16] = optical density change of DRC41 E. coli – strain DRC41, OD650, 24 h, E. coli filamentation project, primary screen (AID 1093);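 note: MC1000 strain lacking acrAB efflux and sulA so SOS filamentation is blocked; test concentration not given here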; conditions: E. coli DRC41 growth, higher = more signal, called active from +8 up or from −8 down
[17] = probe aLefty2 binding to arrayed compounds – biochemical, biotinylated probe, 635/667 nm fluorescence, primary screen (AID 1094); conditions: small-molecule microarray, higher = more signal;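 note: score merges spot fluorescence near 667 nm with spot signal-to-noise ratio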
[18] = test system: Noggin (protein binding on small-molecule microarray); assay: small molecules binding Noggin protein – biochemical, 635/667 nm fluorescence, primary screen (AID 1095); conditions: 635 nm fluorescence, higher = more signal;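 note: score merges 667 nm feature fluorescence with signal to noise over triplicate slides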
[19] = target: Neurogenic locus notch homolog protein 3 (Homo sapiens) (UniProt Q9UM47); assay: small molecules binding NOTCH3 protein – biochemical, 635/667 nm fluorescence, primary screen (AID 1096); conditions: small-molecule microarray, 635 nm fluorescence, higher = more signal
[20] = probe aEGFR binding to arrayed compounds – biochemical, biotinylated probe, 635/667 nm fluorescence, primary screen (AID 1097); conditions: small-molecule microarray, higher = more signal;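 note: probe is a biotinylated anti-EGFR antibody binding compounds printed on slides; score combines fluorescence near 667 nm and signal to noise of each spot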

Structure (SMILES) | composite z-score [1] | composite z-score [2] | composite z-score [3] | composite z-score [4] | composite z-score [5] | composite z-score [6] | composite z-score [7] | z-score [8] | composite z-score [9] | composite z-score [10] | composite z-score [11] | z-score [12] | z-score [13] | z-score [14] | composite z-score [15] | z-score [16] | composite z-score [17] | composite z-score [18] | composite z-score [19] | composite z-score [20]
COCCOC(=O)N1C(=O)[C@@]2(c3cc(C#CCCO)ccc31)[C@H](c1ccccc1OCCO)N1[C@H](c3ccccc3)[C@H](c3ccccc3)OC(=O)[C@H]1[C@@H]2C(=O)Nc1nc2ccccc2s1 | 0.406 | 1.13 | -0.0066 | 0.662 | 1.42 | 1.51 | 1.31 | 1.47 (inactive) | 0.617 | -0.254 | 1.55 | 0.97 (inactive) | 1.42 (inactive) | 2.76 (inactive) | 2.45 | 0.0879 (inactive) | -0.0063 | 1.1 | 1.06 | 0.113
O=C(N1CCCCC1)[C@@]1(CCS(=O)(=O)c2ccccc2)COC(c2ccc(OCCCO)cc2)=N1 | 1.02 | 1.92 | 0.237 | 0.253 | 1.03 | 1.06 | 1.32 | -3.51 (inactive) | 0.937 | 0.0972 | 1.54 | -0.612 (inactive) | -1.25 (inactive) | -0.0556 (inactive) | 2.84 | 1.23 (inactive) | 0.369 | 1.04 | 0.841 | 0.219
COC(=O)c1c(CC[C@@H](CO)NC(=O)N2CCC[C@H]2Cn2cc(Cc3ccccc3)nn2)oc(C(C)=O)c1C(=O)OC | -0.506 | 0.268 | -0.0759 | 0.325 | 0.0554 | 0.638 | 1.12 | 0.0223 (inactive) | 0.22 | 0.2 | 1.28 | 0.102 (inactive) | -0.279 (inactive) | -1.45 (inactive) | 3.14 | -0.0178 (inactive) | -0.147 | 0.387 | 0.524 | -0.111
CC(CO)N1C(=O)[C@@H]2[C@H]3C(=O)OCC=C[C@H]3OC23C=CCN(C(C)(C)C)C(=O)[C@@H]13 (stereo not given in full) | -0.279 | 0.261 | -0.128 | 0.337 | -0.175 | -0.305 | 1.51 | 1.76 (inactive) | -0.415 | -0.0618 | -0.507 | -0.0994 (inactive) | -0.0932 (inactive) | -0.422 (inactive) | -1.25 | -0.607 (inactive) | -0.103 | -0.429 | -0.0056 | -0.0656
COCCOC(=O)N1C(=O)[C@@]2(c3cc(C#CC4=CCCCC4)ccc31)[C@H](C(=O)N1CCCCCCC1)[C@H]1C(=O)O[C@H](c3ccccc3)[C@H](c3ccccc3)N1[C@@H]2c1ccc(O)cc1 | 0.804 | 0.0395 | -0.0226 | 0.119 | 0.464 | -0.215 | 1.14 | -0.472 (inactive) | 0.409 | -0.31 | 1.56 | -1.17 (inactive) | 0.509 (inactive) | 0.983 (inactive) | 2.88 | 1.53 (inactive) | 0.295 | 0.795 | 0.807 | 0.0383
C=CCN1C(=O)[C@@]2(O[C@@H](CCn3cc([C@H](O)c4ccccc4)nn3)[C@H]([Si](C)(C)c3ccc(OC)cc3)[C@H]2C)c2cc(N3CCC3=O)ccc21 | 0.211 | 0.175 | -0.0894 | 0.383 | -0.496 | 0.997 | 1.25 | -1.88 (inactive) | -0.259 | -0.13 | 0.467 | 1.38 (inactive) | 0.95 (inactive) | 2.37 (inactive) | 1.03 | 0.456 (inactive) | -0.11 | 0.711 | -0.681 | -0.183
COC(=O)[C@H](Cc1ccccc1)N1CC(/C=C/C2CC2)=C[C@H]1[C@H](O)Cc1ccccc1 | -0.284 | 0.177 | -0.104 | 0.6 | 0.34 | 0.821 | 1.01 | -2.56 (inactive) | 0.101 | 0.0274 | 1.54 | -0.457 (inactive) | -3.67 (inactive) | -0.677 (inactive) | 1.18 | -0.25 (inactive) | -0.161 | 0.961 | 0.899 | -0.0343
COCCOC(=O)N1C(=O)[C@@]2(c3cc(C#Cc4ccc(OC)cc4)ccc31)[C@H](c1ccc(O)cc1)N1[C@H](c3ccccc3)[C@H](c3ccccc3)OC(=O)[C@H]1[C@@H]2C(=O)N1CCCCCCC1 | 2.84 | 0.746 | 0.0177 | 0.178 | 0.679 | 0.326 | 0.341 | 1.39 (inactive) | 2.46 | 2.1 | 0.632 | -0.158 (inactive) | -0.239 (inactive) | 1.47 (inactive) | 1.46 | -0.0793 (inactive) | 1.43 | 0.332 | 0.0324 | 0.642
C=CCOC(=O)[C@H]1[C@@H]2C(=O)O[C@@H](c3ccccc3)[C@@H](c3ccccc3)N2[C@@H](c2ccc(OCCOC(=O)[C@H]3C[C@H]4C(=O)N[C@@H](CC(C)C)C(=O)N4[C@H]3c3cccc(OCCO)c3)cc2)[C@]12C(=O)Nc1ccc(I)cc12 | -0.475 | 0.178 | -0.0442 | 0.823 | 0.919 | -0.403 | 1.17 | 0.842 (inactive) | 0.157 | 0.0373 | 1.48 | 0.219 (inactive) | 0.46 (inactive) | 2.8 (inactive) | 2.76 | -0.266 (inactive) | -0.0416 | 0.972 | 0.97 | 0.0436
CN1C(=O)C2C=CC(C(O)C#Cc3ccccc3)N(Nc3ccccc3)C2C1=O (stereo not given) | 0.247 | 0.161 | 0.111 | 1.17 | 1.7 | 1.86 | 1.3 | 2.29 (inactive) | 1.71 | -0.0024 | 1.54 | 0.415 (inactive) | -1.18 (inactive) | 1 (inactive) | 3.4 | -0.672 (inactive) | 0.166 | 0.295 | 1.03 | 0.199
Cc1cc(C)cc(N2C(=O)CSC2c2cccc([N+](=O)[O-])c2)c1 (stereo not given) | -0.0703 | 0.571 | -0.0036 | 0.887 | 1.17 | 1.4 | 1.21 | 1.07 (inactive) | 0.712 | -0.0994 | 1.56 | 0.0032 (inactive) | 0.223 (inactive) | 1.37 (inactive) | 2.39 | 1.58 (inactive) | 0.154 | 0.713 | 1.04 | 0.213
CC(C)[Si](C#CCCCC#N)(O[C@H](c1ccccc1)c1cn([C@H](CO)Cc2ccccc2)nn1)C(C)C | -0.436 | 1.22 | -0.168 | 0.202 | 0.873 | 1.44 | 1.21 | -0.325 (inactive) | -0.337 | 0.0373 | 0.848 | -2.62 (inactive) | -11.3 (active) | -4.64 (inactive) | 1.25 | 1.4 (inactive) | -0.181 | 0.349 | 1.02 | -0.0843
